The results in this text go back to PubChem BioAssay (NCI).

Test systems include SK-MEL-2 melanoma; EKVX NSCLC; SN12C renal; UO-31 renal; TK-10 renal; ACHN renal; CAKI-1 renal; A498 renal; CCRF-CEM leukemia; MOLT-4 leukemia; SR leukemia; RPMI-8226 leukemia; OVCAR-8 ovarian; OVCAR-5 ovarian; OVCAR-4 ovarian; IGROV1 ovarian; HS 578T breast; NCI/ADR-RES ovarian; SK-OV-3 ovarian; OVCAR-3 ovarian.
Holding throughout (assay): NCI-60 one-dose screen, 48 h (100 = growth as untreated, 0 = no growth, -100 = all killed)
Details in all cases: 10 µM

About 83,000 compounds went through this panel and 20% of them were active in at least one assay; those are over-represented in the sample as a whole.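 Testing used 96-well plates and a 48-hour single-concentration exposure. Example: -40 means 40% of the starting cells died.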 Unmarked numbers belong to inactive results. Calls of active or inactive are those of the source. Rule for the calls: active = growth percent below 10; inactive = the rest.

For `COc1ccc2nc3cc(Cl)ccc3c(NCCCNCCO)c2c1`, the growth in the test on SK-MEL-2 melanoma was -87.7% (active); in the test on EKVX NSCLC, -12.9% (active); in the test with SN12C renal, 5.95% (active); in the test on UO-31 renal it was -11.5% (active); with TK-10 renal, -29.4% (active); in the test with ACHN renal, -9.61% (active). In addition, the growth was 18.7% in the test with CAKI-1 renal; -57% (active) in the test on A498 renal; -1.87% (active) in the test on CCRF-CEM leukemia; 2.6% (active) in the test with MOLT-4 leukemia; -8.29% (active) with SR leukemia; -12.1% (active) with RPMI-8226 leukemia. The growth was -23.2% (active) with OVCAR-8 ovarian; -9.73% (active) with OVCAR-5 ovarian; -35.9% (active) in the test with OVCAR-4 ovarian; 2.85% (active) in the test on IGROV1 ovarian; 6.23% (active) with HS 578T breast; 62.4% in the test with NCI/ADR-RES ovarian.
Consider `CCN(CC)CCN1c2nc3ccccc3cc2Sc2cc3ccccc3nc21`, for which the growth is -35.9% (active) in the test on SK-MEL-2 melanoma; -3.38% (active) in the test with EKVX NSCLC; 27% with SN12C renal; -64.1% (active) in the test with UO-31 renal; 82% in the test with TK-10 renal; 24.9% in the test with ACHN renal. Besides, the growth in the test with CAKI-1 renal was 8.6% (active); in the test with A498 renal, 25.7%; in the test on CCRF-CEM leukemia, -27.3% (active); in the test on MOLT-4 leukemia, -47.8% (active); in the test on SR leukemia it was -53% (active); in the test with RPMI-8226 leukemia, -15.9% (active). In addition, the growth with OVCAR-8 ovarian is 7.3% (active); with OVCAR-5 ovarian, 13.6%; with OVCAR-4 ovarian it was 15.8%; with SK-OV-3 ovarian it was 46%; in the test on OVCAR-3 ovarian it was 27.1%; with HS 578T breast, 12.4%. Also, the growth in the test with NCI/ADR-RES ovarian was 4.85% (active).
In the case of `COc1cc(/C=C/c2cc(/C=C/c3ccc(O)c(OC)c3)[nH]c(=O)n2)ccc1O`, the growth with SK-MEL-2 melanoma is 81.1%; with EKVX NSCLC, 71.6%; in the test on SN12C renal, 62.3%; with UO-31 renal, 54.2%; in the test with TK-10 renal, 103%; in the test with ACHN renal it was 89.4%. Besides, the growth in the test on CAKI-1 renal is 88.6%; in the test on A498 renal, 62.8%; with CCRF-CEM leukemia, 16.7%; in the test with MOLT-4 leukemia it was 36.3%; with SR leukemia, 27.2%; in the test on RPMI-8226 leukemia it was 62.5%. In addition, the growth was 58.7% in the test on OVCAR-8 ovarian; 102% with OVCAR-5 ovarian; 71.6% with SK-OV-3 ovarian; 93.1% with IGROV1 ovarian; 59.3% in the test with OVCAR-3 ovarian; 53.9% in the test on HS 578T breast. Also, the growth in the test on NCI/ADR-RES ovarian was 90.7%.
Turning to `COc1cc(C(=O)/C(C)=C/c2c[nH]c3ccccc23)cc(OC)c1OC`, the growth with SK-MEL-2 melanoma is 28.7%; in the test with EKVX NSCLC, 33.5%; in the test with SN12C renal it was 26.3%; in the test with UO-31 renal, 48.8%; in the test on TK-10 renal, 62.3%; with ACHN renal, 28.1%. For the same compound, the growth with CAKI-1 renal is 34.1%; with A498 renal it was 24.8%; in the test on MOLT-4 leukemia, 17.5%; in the test with SR leukemia it was 17.1%; in the test on RPMI-8226 leukemia, 49.9%; in the test on OVCAR-8 ovarian, 20.3%. For the same compound, the growth in the test on OVCAR-5 ovarian is 53.3%; with OVCAR-4 ovarian, 50.1%; with SK-OV-3 ovarian, 29.9%; in the test on IGROV1 ovarian, 18.8%; in the test with OVCAR-3 ovarian, -8.19% (active); with HS 578T breast it was 44.9%.
Consider `Cc1ccc(S(=O)(=O)N/N=C2\CCCc3ccccc32)cc1`, for which the growth was 103% with SK-MEL-2 melanoma; 93.6% with EKVX NSCLC; 112% with SN12C renal; 88.1% with UO-31 renal; 119% with TK-10 renal; 94.9% with ACHN renal. In addition, the growth with CAKI-1 renal was 89.8%; in the test on A498 renal, 91.8%; with CCRF-CEM leukemia, 91.8%; with MOLT-4 leukemia, 101%; with SR leukemia it was 110%; in the test with RPMI-8226 leukemia it was 94.3%. Also, the growth is 90% with OVCAR-5 ovarian; 95.8% in the test with OVCAR-4 ovarian; 111% with SK-OV-3 ovarian; 113% in the test with IGROV1 ovarian; 113% in the test with OVCAR-3 ovarian; 95% with HS 578T breast.
As to `O=C(N/N=C/c1cc([N+](=O)[O-])ccc1O)c1cccc2ccccc12`, the growth in the test with SK-MEL-2 melanoma was 66.4%; in the test on EKVX NSCLC, 33.5%; in the test with SN12C renal it was 51.1%; with UO-31 renal, 19.1%; in the test with TK-10 renal, 46.3%; with ACHN renal, 15.7%. Besides, the growth with CAKI-1 renal was 19.9%; with A498 renal it was 62.4%; in the test with CCRF-CEM leukemia it was -8.77% (active); in the test with MOLT-4 leukemia, 9.21% (active); with RPMI-8226 leukemia it was 21.5%; in the test on OVCAR-8 ovarian, 22.8%. Moreover, the growth with OVCAR-5 ovarian is 47.2%; in the test on OVCAR-4 ovarian it was 20.2%; in the test on SK-OV-3 ovarian it was 41%; with IGROV1 ovarian, 39.8%; with OVCAR-3 ovarian it was 27.2%; in the test with NCI/ADR-RES ovarian, 10.6%.
As to `CC(C)c1ccc(C(C)C(=O)N(CC2=C(C(C)c3ccccn3)c3ccccc3C2)C(C)C)cc1` (stereo unspecified), the growth in the test with SK-MEL-2 melanoma was 24.1%; with EKVX NSCLC, 13.6%; with SN12C renal, 34%; in the test with UO-31 renal, -12.2% (active); with TK-10 renal, 53.8%; in the test with ACHN renal, 36.6%. Besides, the growth was 3.55% (active) with CAKI-1 renal; 49.1% with A498 renal; 30.4% with CCRF-CEM leukemia; 24.2% with SR leukemia; 14.6% in the test on RPMI-8226 leukemia; 46.6% in the test on OVCAR-8 ovarian. For the same compound, the growth was 64.7% in the test on OVCAR-5 ovarian; 30.2% in the test on OVCAR-4 ovarian; 29.7% in the test with OVCAR-3 ovarian; 47.4% in the test with HS 578T breast; 24.2% in the test with NCI/ADR-RES ovarian.
Turning to `COc1cc2c(cc1NC(=O)C(Cl)Cl)-c1ccc(NC(=O)C(Cl)Cl)cc1C2`, the growth in the test with SK-MEL-2 melanoma is -14.7% (active); in the test on EKVX NSCLC it was -9.2% (active); in the test with SN12C renal, 58.6%; in the test with UO-31 renal it was -9.34% (active); in the test on TK-10 renal, -12.3% (active); with ACHN renal, -43.4% (active). The growth in the test with CAKI-1 renal is -35.4% (active); with A498 renal it was 10.1%; in the test with CCRF-CEM leukemia it was 81.9%; in the test on MOLT-4 leukemia it was 94.8%; in the test with SR leukemia, 86.4%; in the test with RPMI-8226 leukemia, 1.01% (active). Besides, the growth with OVCAR-8 ovarian was -22.8% (active); with OVCAR-5 ovarian, 10.2%; in the test on SK-OV-3 ovarian, 56.3%; in the test on IGROV1 ovarian it was 43.1%; with OVCAR-3 ovarian, -44.6% (active); in the test with HS 578T breast, 13.6%. For the same compound, the growth in the test on NCI/ADR-RES ovarian was -39.2% (active).
